IL-1B inflam inh: inflammasome signaling inhibition, IL-1 beta readout | THP-1 LPS/ATP IL-1B secretion, AlphaLISA, 16 h; active compounds read low | activity change, % at 57.5 µM | 4.7% of 360,000 active; in the data active means activity change below about -50%; inconclusive means mostly about -30% to -49%; further: on the % scale 0 is the no-effect control and ±100 the full control effect
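Secreted IL-1B measured by AlphaLISA bead assay after 16 h compound exposure of THP-1 cells; compounds (final up to 57.5 uM) added 1 h before LPS (250 ng/mL) and ATP (1.25 mM) stimulation; lower signal means less secretion.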
ATXN2 expr inh: inhibitors of ATXN2 expression; HEK-293 ATXN2-luciferase reporter, luminescence, 24 h; Potency, µM (titrated, usually from 57 µM), for the others: at the highest dose activity change, negative = inhibition, hits mostly inhibitors; 0.72% of 360,000 active; AID 1745845; further: potency means the concentration at half of the fitted maximal effect; on the % scale 0 is the no-effect control and ±100 the full control effect; nearly all actives have a fitted effect of over 55% in size
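qHTS (up to 57 uM final) was run with 24 h compound exposure of reporter cells at 37 °C. Each well was multiplexed: SteadyGlo luminescence measured ATXN2-luciferase expression after a fluorogenic Gly-Phe-AFC viability readout (25 uM final).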
Integrin act MD: activates integrin-mediated alleviation for muscular dystrophy | alpha7betagal myoblasts, beta-gal FDG fluorescence, 48 h | Potency, µM (highest dose often 38.3 µM), without a hit: top-dose activation, usual class: activators | AID 624291 | 0.064% of 350,000 active;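 further: potency means the concentration at half of the fitted maximal effect; 100% = response of the positive control SU9516; nearly all actives have a fitted effect of over 60% in size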
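alpha7betagal+/- myoblasts (passage 13, 250/well) treated 48 h at 37C with compounds at 1:260 dilution of DMSO stock. Lysed, then beta-galactosidase activity read as FDG fluorescence (ex 480/em 540) after 30 min, with pre-read for autofluorescence.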
DRD3 agonist: activates the human D3 dopamine receptor; P35462; max activation, %; D3R DiscoveRx beta-arrestin cells, luminescence, 90 min; AID 652048; 0.58% of 410,000 active; in the data active means max activation above about 30%; further: 0% is about no effect
Target sequence (P35462 whole entry, looked up): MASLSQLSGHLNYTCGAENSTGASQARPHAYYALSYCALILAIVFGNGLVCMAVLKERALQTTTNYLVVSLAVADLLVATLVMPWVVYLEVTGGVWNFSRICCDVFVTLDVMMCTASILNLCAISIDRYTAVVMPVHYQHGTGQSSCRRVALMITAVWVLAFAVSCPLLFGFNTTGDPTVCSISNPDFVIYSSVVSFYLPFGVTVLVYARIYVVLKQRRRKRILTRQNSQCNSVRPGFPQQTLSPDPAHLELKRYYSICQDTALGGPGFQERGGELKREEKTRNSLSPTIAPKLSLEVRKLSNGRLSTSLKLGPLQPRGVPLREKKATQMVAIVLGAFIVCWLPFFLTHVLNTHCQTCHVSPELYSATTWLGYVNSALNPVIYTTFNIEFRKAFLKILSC
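Agonist mode: compounds and dopamine controls were applied to plated cells for 90 min at 37 degrees C after an overnight attachment at 1500 cells/well. Luminescent read-out followed 30 - 60 minutes at room temperature with DiscoveRx detection reagent.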
S2 tox: cell viability loss in ATXN counter-screen | S2 cells (HEK-293 line with an ATXN2-luciferase reporter) viability, CellTiter-Fluor protease fluorescence, 24 h | Potency, µM (highest dose often 56.7 µM), hits mostly cytotoxic | 0.49% of 400,000 active; further: potency means the concentration at half of the fitted maximal effect; nearly all actives have a fitted effect of over 40% in size
DRD3 antagonist: antagonists of human D3 dopamine receptor; D3R cells, DiscoveRx beta-arrestin luminescence, antagonist mode; active compounds read low; AID 652054; P35462; max response, negative = inhibition, %; 2.5% of 360,000 active; in the data active means max response below about -50%; inconclusive means no clear call, values can overlap the other calls; further: on the % scale 0 is the no-effect control and ±100 the full control effect
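Cells expressing the human receptor were seeded at 1500 cells/well, incubated overnight at 37 degrees C in 5% CO2, then exposed to library compounds with dopamine controls for 90 minutes at 37 degrees C before luminescent detection.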
The depositor's hits bear a star; i = inactive; ? = inconclusive; . = no result shown; ! = not active in a repeat; [ ] = another dose, or the depositor's remark. Compounds with a hit are over-represented: about 7% of the library has one in this group of screens. Unless noted, the call rests on the fitted dose curve; in most records, active means well fitted curve in the direction sought with a large enough effect; inconclusive means small, poorly fitted or top-dose-only effect, or another doubt; inactive means no such curve, though single readings can be large; an effect the other way counts as inactive or inconclusive.

SMILES	IL-1B inflam inh	ATXN2 expr inh	Integrin act MD	DRD3 agonist	S2 tox	DRD3 antagonist
COC(=O)c1sc(-c2ccc(Cl)cc2)cc1NC(=O)/C=C/C(=O)O	-95*	?	?	2	.	-22
CCCC(=O)N(Cc1cc(=O)[nH]c2ccccc12)c1ccc(OC)cc1	1	-10%	-1%	-1	i	7
O=c1ccc(-c2ccccc2)nn1Cc1c(F)cccc1Cl	.	5%	.	6	?	.
CC(C)CC1Nc2ncnc(N3CCOCC3)c2N(Cc2ccccc2)C1=O (stereo not given)	29	3%	1%	60*!	i	1
CCOc1ccc(NC(=O)c2nn(C)c3c2COc2ccccc2-3)cc1	.	.	.	55*	.	.
CC(=O)Nc1cccc(Oc2nc(NCC3CC3)nc3ccsc23)c1	0	-8%	.	8	i	46
CCCCCc1c(CC)ncn1CCc1ccccc1OC	?	?	.	-13	16µM*	-19
S=C(NCCCc1cnc[nH]1)NCCCN(Cc1ccccc1)c1ccc(Br)cn1	.	0%	.	.	i	.
O=C(CCN1C(=O)/C(=C/c2ccc(F)cc2)SC1=S)NNC(=O)c1ccncc1	2	.	-13%	1	i	16
Cc1cc(=O)oc2c(N)nccc12	-105*	?	.	-3	35µM*	-1
CC(=O)NC(c1cccc(F)c1)c1nc(-c2cccc(C(F)(F)F)c2)cs1 (stereo not given)	3	19%	.	6	i	-6
Cc1cc2c(cc1C)C(=O)C(=O)N2	0	-2%	14%	-9	.	?
Cc1sc2nc(NCCO)[nH]c(=O)c2c1C	30	6%	3%	1	i	4
COc1ccc(OC)c(-c2nnc3ccc(-c4ccc(OC)c(O[C@@H]5CCOC5)c4)nn23)c1	.	27µM*	.	.	.	.
c1ccc(C(CN2CCOCC2)c2ccccc2)cc1	20	-9%	-40%[7.66 µM]	-11	i	-7
CCc1nc2c(OCCn3cccc3)cccn2c1N(C=O)Cc1ccccc1	8	-2%	.	45*	i	-13
CC(C)=CCC/C(C)=C/CNC(=O)CC1C[C@H](C(=O)N2CCOCC2)[C@@]2(C)c3[nH]c4ccccc4c3CCN2C1=O (stereo not given in full)	?	?	-15%	-31	.	8
COc1ccc(-c2nnc3ccc(SCC(=O)N4CCCCCC4)nn23)cc1OC	-65*	-21%	-1%	0	i	0
O=C(CN1C(=O)C2C3C=CC(C3)C2C1=O)OCC(=O)c1ccc(Cl)cc1 (stereo not given)	-12	-2%	28%	6	i	4
Cc1nn(Cc2ccc(Cl)cc2Cl)c(C)c1NC(=O)CCl	-101*	?	-77%	5	.	8
CC(C)c1nc2sc3c(=O)[nH]cnc3c2c2c1CCC2	37	6%	3%	52*	i	7
O=C(Nc1cccc(NC(=O)c2ccc(-c3cccc(Br)c3)o2)c1)c1ccco1	-59*	0%	-7%	12	?	12
CC(C)C[C@@H](CN1CCC[C@@H]1CN1C(=O)C(=O)NC[C@@H]1Cc1ccccc1)N1C[C@H](Cc2ccc(O)cc2)N(CC2CCCCCC2)C(=O)C1=O	-72*	?	-21%	23	.	3
O=C(OCC(=O)N1CCN(C(=O)c2ccco2)CC1)c1cc(-c2cccc(Br)c2)nc2ccccc12	-67*	?	16%[7.66 µM]	3	?	1
CC(C)C[C@H](NC(=O)c1[nH]cnc1C(=O)N[C@@H](C)C(=O)OC(C)(C)C)C(=O)OC(C)(C)C	-61*	-70%	-17%	-14	.	-6
SMILES	IL-1B inflam inh	ATXN2 expr inh	Integrin act MD	DRD3 agonist	S2 tox	DRD3 antagonist
C/C=C(\C)CN1CCN(c2ccccc2F)CC1	6	-6%	-9%	-3	i	-30
C[C@@H]1CN([C@@H](C)CO)C(=O)c2cc(Br)cnc2O[C@H]1CN(C)Cc1cccnc1	16	8%	18%	8	i	23
COc1ccc(NC(=O)N2CCCC(c3nc(-c4ccc(OC)cc4)no3)C2)cc1 (stereo not given)	-54*	-5%	-36%	20	?	-5
CC(=O)Nc1ccc(NC(=O)CSc2nc(C)nc3sc(C)c(C)c23)cc1	-26	-16%	-3%	1	i	14
COc1cccc(CNCC(O)(c2ccc(Cl)cc2)c2ccc(Cl)cc2)c1	-57*	?	-56%	-10	?	16
Cc1nn(C)c(C)c1N1C(=O)c2cccc3c(Br)ccc(c23)C1=O	-96*	-36%	-28%	-4	.	-8
Cn1nc(-c2ccccn2)nc2c(=O)n(C)c(=O)nc1-2	-94*	?	-64%	-18	.	-69*
COc1ccc(/C=C/C(=O)c2ccc([N+](=O)[O-])o2)cc1	-14	?	7%	-28	?	-75*
COc1ccc(CCNC(=O)c2ccc(OCc3c(C)noc3C)c(OC)c2)cc1	33	-13%	4%	0	i	6
CCn1c(NCc2ccc(OC)c(OC)c2)nc2ccccc21	.	.	.	-13	.	.
O=[N+]([O-])c1ccc(Nc2ccc3ccccc3c2)nc1	-5	37%	-9%	-16	i	-107*
CC(=O)N1CCN(c2ccc(NC(=O)C(c3ccccc3)c3ccccc3)cc2)CC1	-58*	2%	16%	-4	i	25
O=C(/C(=C/c1ccncc1)n1ccnc1)c1ccc(Cl)cc1Cl	-10	.	-16%	-3	i	-14
CN(C)c1nc(C=C(C#N)C#N)c(Cl)n1-c1ccc(F)cc1	-97*	?	-63%	-19	22µM*	-64*
Cc1c(CC(=O)NCCCCCC(=O)O)c(=O)oc2cc3c(cc12)CCC(C)(C)O3	24	2%	6%	10	i	1
CC1CCN(CC(O)COc2cccc(F)c2)CC1 (stereo not given)	-10	5%	-4%	-22	i	-57*
CCOc1cccc(C(=O)Nc2cccc(-c3nc4ncccc4o3)c2C)c1	-63*	-10%	1%	3	i	-2
CC[n+]1ccc(/C=C2\Sc3ccccc3N2CCCS(=O)(=O)[O-])c2ccccc21	58	-9%	10%	1	i	4
CC(CN1CCNCC1)(NS(=O)(=O)c1ccccc1)c1ccccc1 (stereo not given)	?	-19%	-3%	-17	i	-71*
COC(=O)CSc1nnc(CNC(=O)c2ccccc2F)n1-c1ccc(F)cc1	-56*	.	13%	0	i	-16

Assay outcomes as filed in PubChem BioAssay.
